This passage reports outcome and AC50 results from PubChem BioAssay (EPA / NIEHS).

Conditions in all cases: mRNA level, 48 h; actives raise or lower the signal
Read-out in experiment [1]: Bcl-2 (BID) gene, BID (gene 637)
Kind of experiment: LTEA_HepaRG_BID: Life Technologies and Expression Analysis (LTEA) Assay for Bcl-2 (BID) gene using HepaRG (AID 2283476). In outline: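 Duplicate 48 h treatments of HepaRG cells in serum-free induction medium spanned 100 uM downward in half-log steps, 0.5% DMSO. Transcript change quantified by qRT-PCR against three housekeeping genes, fitted up or down versus DMSO.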

Read-out in a further experiment: Caspase-3 (Homo sapiens) (UniProt P42574)
Kind of experiment: LTEA_HepaRG_CASP3: Life Technologies and Expression Analysis (LTEA) Assay for cysteine-aspartic acid protease (CASP3) using HepaRG (AID 2283477). The gist of the method:
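Read-out is CASP3 mRNA level by TaqMan qRT-PCR in human HepaRG cells after 48 h chemical exposure. Eight half-log concentrations topping at 100 uM were tested in 0.5% DMSO; gain or loss was fitted relative to DMSO.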

Read-out in experiment [2]: Cytochrome P450 (CYP24A1), CYP24A1 (gene 1591)
Kind of experiment: LTEA_HepaRG_CYP24A1: Life Technologies and Expression Analysis (LTEA) Assay for Cytochrome P450 (CYP24A1) using HepaRG (AID 2283478). The gist of the method: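 HepaRG, 48 h chemical exposure, 8-pt half-log CRC from 100 uM, 0.5% DMSO vehicle, duplicates. Endpoint: CYP24A1 mRNA by Fluidigm TaqMan qRT-PCR, normalized ACTB/GAPDH/POLR2A; gain/loss fit vs DMSO.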

Read-out in experiment [3]: Cytochrome P450 (CYP1A2), CYP1A2 (gene 1544)
Kind of experiment: LTEA_HepaRG_CYP1A2: Life Technologies and Expression Analysis (LTEA) Assay for Cytochrome P450 (CYP1A2) using HepaRG (AID 2283479). In outline: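 CYP1A2 transcript induction or loss, quantified by Fluidigm qRT-PCR against three housekeeping genes, was fitted bidirectionally against 0.5% DMSO controls. Human HepaRG cells received eight half-log concentrations from 100 uM over 48 h.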

Read-out in experiment [4]: cysteine-aspartic acid protease (CASP8), CASP8 (gene 841)
Put plainly: LTEA_HepaRG_CASP8: Life Technologies and Expression Analysis (LTEA) Assay for cysteine-aspartic acid protease (CASP8) using HepaRG (AID 2283480). The gist of the method:
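Concentration-response in duplicate up to 100 uM (half-log steps, 0.5% DMSO) on differentiated HepaRG cultures for 48 h. Expression change of CASP8 mRNA is determined by TaqMan qRT-PCR with housekeeping-gene normalization.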

Read-out in experiment [5]: Cytochrome P450 (CYP2B6), CYP2B6 (gene 1555)
Put plainly: LTEA_HepaRG_CYP2B6: Life Technologies and Expression Analysis (LTEA) Assay for Cytochrome P450 (CYP2B6) using HepaRG (AID 2283481). The gist of the method: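 HepaRG cells plated 48 h, switched to serum-free induction medium, then dosed 48 h (8 points, half-log from 100 uM, 0.5% DMSO). RNA isolated; CYP2B6 expression measured by qRT-PCR; gain or loss fitted relative to DMSO.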

Read-out in experiment [6]: Cytochrome P450 2C19 (Homo sapiens) (UniProt P33261)
Put plainly: LTEA_HepaRG_CYP2C19: Life Technologies and Expression Analysis (LTEA) Assay for CYP2C19 using HepaRG (AID 2283482). In outline:
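Transcript levels of CYP2C19 were quantified by qRT-PCR after HepaRG cells were treated for 48 hours with test chemicals up to 100 uM (eight half-log concentrations, 0.5% DMSO vehicle). Gain or loss of signal was fitted relative to DMSO.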

Read-out in another experiment: CYP2C8 (gene 1558)
Put plainly: LTEA_HepaRG_CYP2C8: Life Technologies and Expression Analysis (LTEA) Assay for CYP2C8 using HepaRG (AID 2283483). In outline: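 This is a transcriptional endpoint in HepaRG cultures: 48 h exposure, highest concentration 100 uM. CYP2C8 mRNA is quantified by TaqMan qRT-PCR.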

Read-out in another experiment: CYP2C9 (gene 1559)
Put plainly: LTEA_HepaRG_CYP2C9: Life Technologies and Expression Analysis (LTEA) Assay for CYP2C9 using HepaRG (AID 2283484). In outline: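 Eight-point concentration-response (highest 100 uM, half-log dilutions) in HepaRG cells for 48 h; CYP2C9 expression by qRT-PCR normalized to ACTB, GAPDH, POLR2A. Bidirectional fit, DMSO baseline.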

Read-out in a further experiment: CYP2E1 (gene 1571)
Put plainly: LTEA_HepaRG_CYP2E1: Life Technologies and Expression Analysis (LTEA) Assay for CYP2E1 using HepaRG (AID 2283485). In outline: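 CYP2E1 transcript measured by Fluidigm qRT-PCR against three housekeeping genes in human HepaRG cells treated 48 h (top 100 uM, half-log steps, 0.5% DMSO vehicle). Gain or loss fitted relative to DMSO baseline.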

Read-out in the next experiment: CYP4A11 (gene 1579)
Put plainly: LTEA_HepaRG_CYP4A11: Life Technologies and Expression Analysis (LTEA) Assay for CYP4A11 using HepaRG (AID 2283486). The gist of the method: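 HepaRG, 48 h chem exposure, 8 conc (100 uM top, half-log), 0.5% DMSO vehicle; qRT-PCR readout, housekeeping-gene normalized; bidirectional curve fit vs DMSO baseline.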

Read-out in experiment [7]: Cytochrome P450 3A4 (Homo sapiens) (UniProt P08684)
Put plainly: LTEA_HepaRG_CYP3A4: Life Technologies and Expression Analysis (LTEA) Assay for CYP3A4 using HepaRG (AID 2283487). The gist of the method:
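In a human hepatic line (HepaRG), duplicate wells were treated 48 h with up to 100 uM chemical in half-log dilutions. Endpoint: CYP3A4 mRNA induction or loss relative to 0.5% DMSO vehicle, by qRT-PCR.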

Read-out in experiment [8]: DNA damage-inducible transcript 3 (DDIT3), DDIT3 (gene 1649)
Put plainly: LTEA_HepaRG_DDIT3: Life Technologies and Expression Analysis (LTEA) Assay for DNA damage-inducible transcript 3 (DDIT3) using HepaRG (AID 2283488). The gist of the method: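 DDIT3 transcript was quantified by qRT-PCR with ACTB/GAPDH/POLR2A normalization after 48 h chemical treatment of differentiated HepaRG cells in 0.5% DMSO. Dosing was eight-point, half-log, top 100 uM, duplicate wells. Curves fitted bidirectionally versus DMSO.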

Read-out in experiment [9]: Pro-epidermal growth factor (Homo sapiens) (UniProt P01133)
Kind of experiment: LTEA_HepaRG_EGF: Life Technologies and Expression Analysis (LTEA) Assay for Epidermal growth factor (EGF) using HepaRG (AID 2283489). The gist of the method:
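HepaRG, 48 h dosing, 100 uM top, half-log x8, 0.5% DMSO. Readout: TaqMan qRT-PCR (Fluidigm array), housekeeping-normalized. Gain or loss of signal fit vs DMSO.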

Read-out in experiment [10]: Early growth response protein 1 (EGR1) transcription factor, EGR1 (gene 1958)
Put plainly: LTEA_HepaRG_EGR1: Life Technologies and Expression Analysis (LTEA) Assay for Early growth response protein 1 (EGR1) transcription factor using HepaRG (AID 2283490). The gist of the method:
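EGR1 expression change in human HepaRG after 48 h chemical exposure, assessed by housekeeping-normalized qRT-PCR; concentration-response up to 100 uM, fitted in both directions against DMSO controls.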

Read-out in experiment [11]: Ezrin (EZR), EZR (gene 7430)
Put plainly: LTEA_HepaRG_EZR: Life Technologies and Expression Analysis (LTEA) Assay for Ezrin (EZR) using HepaRG (AID 2283491). The gist of the method:
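Gain or loss of EZR mRNA is scored relative to 0.5% DMSO in human HepaRG cultures treated 48 h with test chemicals in duplicate, eight half-log concentrations from 100 uM.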

Read-out in experiment [12]: Cytochrome P450 3A7 (Homo sapiens) (UniProt P24462)
Kind of experiment: LTEA_HepaRG_CYP3A7: Life Technologies and Expression Analysis (LTEA) Assay for CYP3A7 using HepaRG (AID 2283492). The gist of the method:
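Human HepaRG liver cells, 48 h post-plating, switched to serum-free induction medium and exposed in duplicate for 48 h. Dosing: 100 uM top, half-log dilutions, 8 points, 0.5% DMSO vehicle. Read-out: CYP3A7 mRNA, gain or loss fitted against DMSO baseline.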

Read-out in a further experiment: CYP3A5 (gene 1577)
Kind of experiment: LTEA_HepaRG_CYP3A5: Life Technologies and Expression Analysis (LTEA) Assay for CYP3A5 using HepaRG (AID 2283493). The gist of the method:
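mRNA levels were quantified by qRT-PCR on Fluidigm arrays and normalized to three housekeeping genes. Differentiated HepaRG cells received 48 h exposure (top 100 uM, half-log steps, 0.5% DMSO vehicle, duplicate); bidirectional fitting versus DMSO.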

Read-out in experiment [13]: Fatty Acid-Binding Protein 1 (FABP1), FABP1 (gene 2168)
Kind of experiment: LTEA_HepaRG_FABP1: Life Technologies and Expression Analysis (LTEA) Assay for Fatty Acid-Binding Protein 1 (FABP1) using HepaRG (AID 2283494). The gist of the method:
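Values reflect bidirectional concentration-response fitting of FABP1 mRNA change against 0.5% DMSO controls. Human HepaRG cultures received eight half-log doses (top 100 uM) for 48 h; expression quantified by TaqMan qRT-PCR with housekeeping-gene normalization.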

Read-out in experiment [14]: Cytochrome P450 4A22 (Homo sapiens) (UniProt Q5TCH4)
Kind of experiment: LTEA_HepaRG_CYP4A22: Life Technologies and Expression Analysis (LTEA) Assay for Cytochrome P450 4A22 (CYP4A22) using HepaRG (AID 2283495). In outline:
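Readout is CYP4A22 transcript induction or loss, quantified by qRT-PCR and normalized to ACTB, GAPDH and POLR2A. Human HepaRG cells receive test chemicals for 48 h at eight half-log concentrations from 100 uM in 0.5% DMSO.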

Calls of active or inactive are those of the source. Rule for the calls: active = hit-call score of the fitted dose curve at least 0.9, where 1 is the maximum; inactive = score below 0.9.

Chain of Caspase-3 (Homo sapiens) (P42574 whole entry, looked up): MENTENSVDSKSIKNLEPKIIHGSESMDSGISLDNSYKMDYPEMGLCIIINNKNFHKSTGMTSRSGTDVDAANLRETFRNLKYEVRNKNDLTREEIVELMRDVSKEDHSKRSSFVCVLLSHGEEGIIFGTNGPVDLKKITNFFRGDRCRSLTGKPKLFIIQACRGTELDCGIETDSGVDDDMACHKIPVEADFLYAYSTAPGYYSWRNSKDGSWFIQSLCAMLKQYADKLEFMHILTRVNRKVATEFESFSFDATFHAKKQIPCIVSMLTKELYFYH
Chain of Cytochrome P450 3A4 (Homo sapiens) (P08684 whole entry, looked up): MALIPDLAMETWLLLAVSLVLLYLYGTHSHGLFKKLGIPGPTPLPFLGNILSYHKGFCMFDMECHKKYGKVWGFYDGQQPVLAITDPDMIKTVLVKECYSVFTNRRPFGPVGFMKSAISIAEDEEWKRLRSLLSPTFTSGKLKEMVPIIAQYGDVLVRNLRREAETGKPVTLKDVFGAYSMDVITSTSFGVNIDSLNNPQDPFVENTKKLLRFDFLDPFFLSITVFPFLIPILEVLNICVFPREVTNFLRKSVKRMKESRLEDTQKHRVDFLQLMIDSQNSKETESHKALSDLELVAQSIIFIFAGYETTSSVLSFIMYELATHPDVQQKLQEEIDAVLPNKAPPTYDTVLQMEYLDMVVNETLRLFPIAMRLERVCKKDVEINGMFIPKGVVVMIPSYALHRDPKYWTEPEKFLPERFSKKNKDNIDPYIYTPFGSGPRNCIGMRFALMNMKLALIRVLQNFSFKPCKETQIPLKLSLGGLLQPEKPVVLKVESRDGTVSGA
Chain of Cytochrome P450 2C19 (Homo sapiens) (P33261 whole entry, looked up): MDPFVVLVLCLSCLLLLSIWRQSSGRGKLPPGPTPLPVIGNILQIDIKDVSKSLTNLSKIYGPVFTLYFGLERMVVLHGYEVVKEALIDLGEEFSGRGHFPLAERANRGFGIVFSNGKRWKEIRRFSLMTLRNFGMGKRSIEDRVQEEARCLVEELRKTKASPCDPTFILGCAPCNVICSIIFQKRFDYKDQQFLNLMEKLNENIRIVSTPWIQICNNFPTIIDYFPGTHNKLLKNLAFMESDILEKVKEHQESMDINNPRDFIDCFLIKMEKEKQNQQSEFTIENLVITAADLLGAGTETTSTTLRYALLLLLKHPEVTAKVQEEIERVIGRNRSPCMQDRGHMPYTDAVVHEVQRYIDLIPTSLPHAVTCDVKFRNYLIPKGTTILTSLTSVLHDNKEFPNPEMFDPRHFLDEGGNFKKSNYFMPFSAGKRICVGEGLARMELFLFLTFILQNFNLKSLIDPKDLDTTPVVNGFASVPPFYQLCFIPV
Chain of Cytochrome P450 3A7 (Homo sapiens) (P24462 whole entry, looked up): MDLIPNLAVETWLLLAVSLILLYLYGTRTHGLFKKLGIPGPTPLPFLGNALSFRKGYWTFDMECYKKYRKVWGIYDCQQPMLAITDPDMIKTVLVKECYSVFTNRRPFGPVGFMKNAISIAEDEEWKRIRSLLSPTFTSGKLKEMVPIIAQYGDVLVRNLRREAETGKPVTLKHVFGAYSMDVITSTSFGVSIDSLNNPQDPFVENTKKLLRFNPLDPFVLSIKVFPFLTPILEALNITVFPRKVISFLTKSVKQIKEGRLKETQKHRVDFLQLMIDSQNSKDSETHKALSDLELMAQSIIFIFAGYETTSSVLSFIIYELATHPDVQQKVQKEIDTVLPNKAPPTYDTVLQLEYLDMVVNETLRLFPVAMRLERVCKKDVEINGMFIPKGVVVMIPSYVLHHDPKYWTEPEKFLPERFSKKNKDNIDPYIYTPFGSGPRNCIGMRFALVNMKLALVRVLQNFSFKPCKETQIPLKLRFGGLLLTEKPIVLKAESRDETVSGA

For `CC(O)CN(CCN(CC(C)O)CC(C)O)CC(C)O` (stereo not given), the compound was called inactive (in experiment [1]; with Caspase-3 (Homo sapiens); in experiment [2]; in [4]; in experiment [5]; in experiment [6]). Also, the compound was classed as inactive (in the experiment with CYP2C9 (gene 1559); with CYP2E1 (gene 1571); in [7]; in experiment [8]; in [9]; in experiment [11]). Also, the compound was classed as inactive in [12], in experiment [13] and in experiment [14]. Further, the AC50 – broadly, the concentration at which the activity in the assay is half-maximal – in experiment [3] is 50 µM (active); with CYP2C8 (gene 1558), 12.6 µM (active); in the experiment with CYP4A11 (gene 1579), 12.8 µM (active); in experiment [10], 12.6 µM (active); with CYP3A5 (gene 1577) it was 12.4 µM (active).

`Fc1ccccc1[C@@H](F)COC1CCC(Nc2ncnc3[nH]ncc23)CC1` (stereo not given in full): the result (in [1]; in experiment [2]; in [4]; with CYP2C8 (gene 1558); in [11]; in the experiment with CYP3A5 (gene 1577)) was inactive. Also, the AC50 in the experiment with Caspase-3 (Homo sapiens) was 24.9 µM (active); in experiment [3], 29.1 µM (active); in experiment [5], 30.9 µM (active); in experiment [6] it was 67.9 µM (active); with CYP2C9 (gene 1559), 37.7 µM (active); with CYP2E1 (gene 1571), 12.7 µM (active). For the same compound, the half-maximal activity concentration (AC50) with CYP4A11 (gene 1579) was 40.1 µM (active); in experiment [7], 35.6 µM (active); in experiment [8], 28.9 µM (active); in experiment [9], 50 µM (active); in [10] it was 14.3 µM (active); in experiment [12], 83.1 µM (active). Moreover, the AC50 in experiment [13] was 64 µM (active); in experiment [14], 23 µM (active).

For `CC(C)=CCCC(C)CCO` (stereo not given), the call (in [1]; with Caspase-3 (Homo sapiens); in experiment [2]; in experiment [4]; in experiment [6]; with CYP2C8 (gene 1558)) was inactive. Moreover, the compound was classed as inactive (with CYP2C9 (gene 1559); in the experiment with CYP2E1 (gene 1571); with CYP4A11 (gene 1579); in experiment [7]; in experiment [8]; in experiment [9]). Besides, the result (in experiment [10]; in [11]; in experiment [12]; in the experiment with CYP3A5 (gene 1577); in experiment [13]; in experiment [14]) was inactive. Moreover, the results for the AC50 in [3] and in experiment [5] were 50 µM (active) and 11.7 µM (active), respectively.
